Measurements published in PubChem BioAssay (NCATS).
Results filed as inconclusive are left out. Values without a mark were called inactive. The source made the active and inactive calls. The call rests on the fitted dose curve; in most records, active means well fitted curve in the direction sought with a large enough effect; inconclusive means small, poorly fitted or top-dose-only effect, or another doubt; inactive means no such curve, though single readings can be large; an effect the other way counts as inactive or inconclusive.

System: not listed separately
Test: qHTS to identify inhibitors of the type 1 interferon - major histocompatibility complex class I in skeletal muscle: primary screen against the NCATS Pharmaceutical Collection (AID 1347407);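 further: luminescence of HiBiT knocked into endogenous HLA-B as interferon-induced MHC class I level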; further: potency means the concentration at half of the fitted maximal effect; on activity change, negative = inhibition: on the % scale 0 is the no-effect control and ±100 the full control effect
Conditions: human skeletal muscle cells, IFN-b-induced MHC-I HiBiT luminescence, 24 h; series mostly up to 45.9 µM; activity change, negative = inhibition: at the top concentration
Outline: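 Immortalized human myoblasts (C25cl48) with HiBiT knocked into endogenous HLA-B*08:01 were stimulated with 4.0 ng/ml IFN-beta and treated with compounds ([…] top 46 uM) for 24 hrs at 37 C. HiBiT lytic luminescence read.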

Row | SMILES | activity change, negative = inhibition | Potency
1 | CCc1cc(OC)c(C[C@H](C)N)cc1OC | -18.4% [at 92.2 µM] | –
2 | CCCC(C)C1(CC)C(=O)N=C(S)NC1=O (stereo not drawn) | 4.04% | –
3 | CCNc1nc(Cl)nc(NCC)n1 | -2.39% | –
4 | CC(C)=CCN1CC[C@@]2(C)c3cc(O)ccc3C[C@@H]1[C@@H]2C | -21% [at 92.2 µM] | –
5 | Cc1ncc2n1-c1ccc(Cl)cc1C(c1ccccc1F)=NC2 | -21.4% | –
6 | CN(C)CCc1c[nH]c2cccc(O)c12 | -2.28% [at 92.2 µM] | –
7 | Nc1ccc(N)cc1 | -9.63% | –
8 | Cc1nnc2n1-c1sc(CCc3ccc(CC(C)C)cc3)cc1C(c1ccccc1Cl)=NC2C (stereo not drawn) | -24.2% | –
9 | NCc1cccnc1 | -6.39% | –
10 | O=C(N[C@H]1N=C(c2ccccc2F)c2cccc3c2N(CC3)C1=O)c1cc2ccccc2[nH]1 | -8.03% | –
11 | CNC(C)Cc1ccc2c(c1)OCO2 (stereo not drawn) | -0.845% [at 92.2 µM] | –
12 | COCC(=O)N(c1c(C)cccc1C)C(C)C(=O)OC (stereo not drawn) | 1.33% | –
13 | CC(Cc1ccc2c(c1)OCO2)NO (stereo not drawn) | -7% [at 92.2 µM] | –
14 | O=C(N[C@@H]1N=C(c2ccccc2F)c2cccc3c2N(CC3)C1=O)c1cc2ccccc2[nH]1 | -27.8% | –
15 | C[C@]12CC[C@H]3[C@@H](CC=C4C[C@@H](O)CC[C@@]43C)[C@@H]1CC[C@@H]2O | -0.302% | –
16 | CCN(CC)CCOC(=O)C(C)(c1ccccc1)c1ccccc1 | 1.29% | –
17 | Cc1ccc([N+](=O)[O-])[c]2c1[O][Hg]2 | – | 11.8 µM (active)
18 | Oc1ccc([C@H]2CNCc3c2ccc(O)c3O)cc1O | -14% | –
19 | CCN(Cc1ccc(Cl)nc1)/C(=C/[N+](=O)[O-])NC | -12.9% | –
20 | CC[n+]1c(-c2ccccc2)c2cc(N)ccc2c2ccc(N)cc21 | -9.01% | –
21 | c1ccc2nc(N3CCNCC3)ccc2c1 | 1.71% | –
22 | COc1cc(N)c(Cl)cc1C(=O)NC1CN2CCC1CC2 (stereo not drawn) | -0.546% | –
23 | CN1C(=O)[C@@H](NC(=O)c2cc3ccccc3[nH]2)N=C(c2ccccc2)c2ccccc21 | -22.6% | –
24 | CC(CC(C#N)(c1ccccc1)c1ccccc1)N(C)C (stereo not drawn) | -8.45% [at 92.2 µM] | –
25 | CN1C(=O)CN=C(c2ccccc2)c2cc([N+](=O)[O-])ccc21 | -11.4% | –
26 | CNC(=O)NC(O)C(Cl)(Cl)Cl (stereo not drawn) | 0.557% | –
27 | C[C@H]1C(=O)O[C@@H]2CCN3CC=C(COC(=O)[C@](C)(O)[C@]1(C)O)[C@H]23 | 3.26% | –
28 | COc1ccc2c(C(=O)c3ccc(Cl)cc3)c(C)n(CC(=O)O)c2c1 | -11.4% | –
29 | Cc1nc2ccccc2c(=O)n1-c1ccccc1Cl | -4.1% [at 92.2 µM] | –

Target: Protein phosphatase 1D (Homo sapiens) (UniProt O15297)
Test: RapidFire Mass Spectrometry qHTS Assay for Modulators of WT P53-Induced Phosphatase 1 (WIP1) (AID 1347424); further: potency means the concentration at half of the fitted maximal effect;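 on activity change, negative = inhibition: plate controls were DMSO wells for no effect and GSK830371 inhibitor control at 10 µM for full effect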
Conditions: WIP1 dephosphorylation of phosphopeptide, RapidFire MS; series mostly up to 63 µM; activity change, negative = inhibition: at the top concentration
Outline: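 RapidFire MS readout of dephosphorylated VEPPL-S-QETFS product, with 1 uM isotope-labelled peptide standard. Reaction: 10 nM WIP1, 2 uM phosphopeptide substrate, 5 min, room temperature, after 1 h compound preincubation; stopped with 0.5% formic acid.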

Protein phosphatase 1D (Homo sapiens), sequence (O15297 whole entry, looked up): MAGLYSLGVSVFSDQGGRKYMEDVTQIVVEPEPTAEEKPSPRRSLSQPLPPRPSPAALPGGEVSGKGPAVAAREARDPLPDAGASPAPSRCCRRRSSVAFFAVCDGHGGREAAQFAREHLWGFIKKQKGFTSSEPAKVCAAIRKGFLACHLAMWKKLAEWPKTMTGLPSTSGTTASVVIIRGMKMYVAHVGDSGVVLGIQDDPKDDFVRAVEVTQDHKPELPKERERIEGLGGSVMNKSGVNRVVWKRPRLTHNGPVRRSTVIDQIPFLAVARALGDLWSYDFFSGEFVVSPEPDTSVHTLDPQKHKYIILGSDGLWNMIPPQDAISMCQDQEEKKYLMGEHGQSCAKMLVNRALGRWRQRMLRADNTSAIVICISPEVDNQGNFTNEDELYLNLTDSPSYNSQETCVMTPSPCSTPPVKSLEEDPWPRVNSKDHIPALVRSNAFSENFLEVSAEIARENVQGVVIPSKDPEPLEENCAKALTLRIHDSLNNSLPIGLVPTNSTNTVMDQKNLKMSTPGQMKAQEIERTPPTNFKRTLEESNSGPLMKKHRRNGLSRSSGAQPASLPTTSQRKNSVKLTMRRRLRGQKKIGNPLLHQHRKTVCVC

Row | SMILES | activity change, negative = inhibition | Potency
30 | CCC(=O)O[C@H]1CC[C@H]2[C@@H]3CCC4=CC(=O)CC[C@]4(C)[C@H]3CC[C@]12C | 57% | –
31 | C[C@H](N)[C@H](O)c1ccc(O)c(O)c1 | – | 2 µM (active)
32 | CCc1cc(OC)c(C[C@H](C)N)cc1OC | 2.91% [at 128 µM] | –
33 | CCCC(C)C1(CC)C(=O)N=C(S)NC1=O (stereo not drawn) | 0.414% | –
34 | CCNc1nc(Cl)nc(NCC)n1 | -0.0938% | –
35 | CC(C)=CCN1CC[C@@]2(C)c3cc(O)ccc3C[C@@H]1[C@@H]2C | -0.43% [at 128 µM] | –
36 | COc1ccc2c3c1O[C@H]1[C@@H](O)C=C[C@H]4[C@@H](C2)N(C)CC[C@@]341 | 2.79% [at 128 µM] | –
37 | Cc1ncc2n1-c1ccc(Cl)cc1C(c1ccccc1F)=NC2 | -3.48% | –
38 | CCOP(=S)(OCC)O/N=C(\C#N)c1ccccc1 | -4.62% | –
39 | CN(C)CCc1c[nH]c2cccc(O)c12 | -14.7% [at 128 µM] | –
40 | Nc1ccc(N)cc1 | -24.7% | –
41 | NCc1cccnc1 | 4.51% | –
42 | CC#C[C@]1(O)CC[C@H]2[C@@H]3C[C@H](C)C4=CC(=O)CC[C@]4(C)[C@H]3CC[C@@]21C | 4.98% | –
43 | CNC(C)Cc1ccc2c(c1)OCO2 (stereo not drawn) | -10.7% [at 128 µM] | –
44 | Oc1ccc2[nH]cc(CCCCN3CC=C(c4ccccc4)CC3)c2c1 | 4.57% | –
45 | COCC(=O)N(c1c(C)cccc1C)C(C)C(=O)OC (stereo not drawn) | -0.3% | –
46 | CNC(=O)Oc1cccc2ccccc12 | -5.43% | –
47 | CC(Cc1ccc2c(c1)OCO2)NO (stereo not drawn) | 10.3% [at 128 µM] | –
48 | C[C@]12CC[C@H]3[C@@H](CC=C4C[C@@H](O)CC[C@@]43C)[C@@H]1CC[C@@H]2O | 3.17% | –
49 | CCN(CC)CCOC(=O)C(C)(c1ccccc1)c1ccccc1 | 10.3% | –
50 | Cc1ccc([N+](=O)[O-])[c]2c1[O][Hg]2 | – | 3.98 µM (active)
51 | CCOC(=O)c1cncn1C(C)c1ccccc1 (stereo not drawn) | 6.59% | –
52 | CCN(Cc1ccc(Cl)nc1)/C(=C/[N+](=O)[O-])NC | 8.31% | –
53 | COc1cc(N)c(Cl)cc1C(=O)NC1CN2CCC1CC2 (stereo not drawn) | 0.323% | –
54 | CC(CC(C#N)(c1ccccc1)c1ccccc1)N(C)C (stereo not drawn) | -4.58% [at 128 µM] | –
55 | CC[C@]1(O)CC[C@H]2[C@@H]3CCC4=CCCC[C@@H]4[C@H]3CC[C@@]21C | -3.82% | –
56 | CN1C(=O)CN=C(c2ccccc2)c2cc([N+](=O)[O-])ccc21 | 5.58% | –
57 | CNC(=O)NC(O)C(Cl)(Cl)Cl (stereo not drawn) | -10.4% | –
58 | C[C@H]1C(=O)O[C@@H]2CCN3CC=C(COC(=O)[C@](C)(O)[C@]1(C)O)[C@H]23 | -9.09% | –
59 | Cc1nc2ccccc2c(=O)n1-c1ccccc1Cl | -4.15% [at 128 µM] | –

Target: Protein phosphatase 1D (Homo sapiens) (UniProt O15297)
Test: Rhodamine-PBP qHTS Assay for Modulators of WT P53-Induced Phosphatase 1 (WIP1) (AID 1347425); further: % of control where 0% means no effect
Conditions: recombinant WIP1, Rhodamine-PBP phosphate fluorescence, real-time; series mostly up to 57.5 µM; activity change, negative = inhibition: at the top concentration
Outline: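 The read-out is the change in Rhodamine-PBP fluorescence (f1 - f0, ex 525/em 598 nm) as Pi is released, read each minute for 11 min. Final reaction: 5 nM WIP1, 10 uM phosphopeptide VEPPL-pS-QETFS, 10 uM Rh-PBP, 50 mM Tris-HCl pH 7.5, 30 mM MgCl2. Compound was preincubated with enzyme for 1 hour at room temperature.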

Row | SMILES | activity change, negative = inhibition
60 | CCC(=O)O[C@H]1CC[C@H]2[C@@H]3CCC4=CC(=O)CC[C@]4(C)[C@H]3CC[C@]12C | -0.395%
61 | C[C@H](N)[C@H](O)c1ccc(O)c(O)c1 | -15%
62 | CCc1cc(OC)c(C[C@H](C)N)cc1OC | -22% [at 116 µM]
63 | CCCC(C)C1(CC)C(=O)N=C(S)NC1=O (stereo not drawn) | -2.24%
64 | CCNc1nc(Cl)nc(NCC)n1 | 8.57%
65 | CC(C)=CCN1CC[C@@]2(C)c3cc(O)ccc3C[C@@H]1[C@@H]2C | -20.9% [at 116 µM]
66 | COc1ccc2c3c1O[C@H]1[C@@H](O)C=C[C@H]4[C@@H](C2)N(C)CC[C@@]341 | 17.8% [at 116 µM]
67 | Cc1ncc2n1-c1ccc(Cl)cc1C(c1ccccc1F)=NC2 | 3.12%
68 | CCOP(=S)(OCC)O/N=C(\C#N)c1ccccc1 | 4.2%
69 | CN(C)CCc1c[nH]c2cccc(O)c12 | -1.47% [at 116 µM]
70 | NCc1cccnc1 | 10.9%
71 | CC#C[C@]1(O)CC[C@H]2[C@@H]3C[C@H](C)C4=CC(=O)CC[C@]4(C)[C@H]3CC[C@@]21C | 3.01%
72 | O=C(N[C@H]1N=C(c2ccccc2F)c2cccc3c2N(CC3)C1=O)c1cc2ccccc2[nH]1 | -25.6%
73 | CNC(C)Cc1ccc2c(c1)OCO2 (stereo not drawn) | 8.65% [at 151 µM]
74 | Oc1ccc2[nH]cc(CCCCN3CC=C(c4ccccc4)CC3)c2c1 | 22.4%
75 | COCC(=O)N(c1c(C)cccc1C)C(C)C(=O)OC (stereo not drawn) | 3.41%
76 | CNC(=O)Oc1cccc2ccccc12 | -3.4%

Row | SMILES | activity change, negative = inhibition
77 | CC(Cc1ccc2c(c1)OCO2)NO (stereo not drawn) | -3.55% [at 116 µM]
78 | O=C(N[C@@H]1N=C(c2ccccc2F)c2cccc3c2N(CC3)C1=O)c1cc2ccccc2[nH]1 | -19%
79 | C[C@]12CC[C@H]3[C@@H](CC=C4C[C@@H](O)CC[C@@]43C)[C@@H]1CC[C@@H]2O | 0.927%
80 | CCN(CC)CCOC(=O)C(C)(c1ccccc1)c1ccccc1 | 9.3%
81 | CCOC(=O)c1cncn1C(C)c1ccccc1 (stereo not drawn) | 8.19%
82 | Oc1ccc([C@H]2CNCc3c2ccc(O)c3O)cc1O | -15.9%
83 | CCN(Cc1ccc(Cl)nc1)/C(=C/[N+](=O)[O-])NC | 2.05%
84 | c1ccc2nc(N3CCNCC3)ccc2c1 | 0.323%
85 | COc1cc(N)c(Cl)cc1C(=O)NC1CN2CCC1CC2 (stereo not drawn) | 17%
86 | CN1C(=O)[C@@H](NC(=O)c2cc3ccccc3[nH]2)N=C(c2ccccc2)c2ccccc21 | -18.8%
87 | CC(CC(C#N)(c1ccccc1)c1ccccc1)N(C)C (stereo not drawn) | 10.7% [at 116 µM]
88 | CC[C@]1(O)CC[C@H]2[C@@H]3CCC4=CCCC[C@@H]4[C@H]3CC[C@@]21C | 5.64%
89 | CN1C(=O)CN=C(c2ccccc2)c2cc([N+](=O)[O-])ccc21 | 12.9%
90 | CNC(=O)NC(O)C(Cl)(Cl)Cl (stereo not drawn) | 1.7%
91 | C[C@H]1C(=O)O[C@@H]2CCN3CC=C(COC(=O)[C@](C)(O)[C@]1(C)O)[C@H]23 | 5.18%
92 | COc1ccc2c(C(=O)c3ccc(Cl)cc3)c(C)n(CC(=O)O)c2c1 | -10.8%
93 | Cc1nc2ccccc2c(=O)n1-c1ccccc1Cl | -22.5% [at 116 µM]
